Rows were chosen to be rich in hits. Some 3.5% of all compounds tested hit in one or more screens of this group.
Kir21 block: blocks the mouse Kir2.1 inward-rectifier potassium channel; P35561; HEK293-Kir2.1, FluxOR thallium flux fluorescence; hits give low values; B-score at 10 µM; 310,000 tested, 0.85% active; AID 1672;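 active = fluorescence ratio B-score at or below minus 3 SD of library scores, with starting-brightness B-score within 2 SD, cut at about -4.2 in these data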;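 note: channel flux triggered by added potassium and thallium sulfate stimulus; B-score of peak minus minimum fluorescence over baseline after thallium stimulus; more negative B-score means stronger Kir2.1 block with less thallium influx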
KCNK9 inh: inhibitors of human KCNK9 two-pore domain potassium channel | 310,000 tested, 1.2% active | AID 488922 | HEK293 KCNK9, FluxOR thallium flux fluorescence; hits give low values | Q9NPC2 | B-score at 10 µM;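 active = ratio B-score over 3 SD below the library mean, with starting fluorescence within 5 SD of its mean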;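 note: negative B-score means less thallium flux so channel inhibition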
Target sequence (Q9NPC2 whole entry, looked up, the tested form may be a part): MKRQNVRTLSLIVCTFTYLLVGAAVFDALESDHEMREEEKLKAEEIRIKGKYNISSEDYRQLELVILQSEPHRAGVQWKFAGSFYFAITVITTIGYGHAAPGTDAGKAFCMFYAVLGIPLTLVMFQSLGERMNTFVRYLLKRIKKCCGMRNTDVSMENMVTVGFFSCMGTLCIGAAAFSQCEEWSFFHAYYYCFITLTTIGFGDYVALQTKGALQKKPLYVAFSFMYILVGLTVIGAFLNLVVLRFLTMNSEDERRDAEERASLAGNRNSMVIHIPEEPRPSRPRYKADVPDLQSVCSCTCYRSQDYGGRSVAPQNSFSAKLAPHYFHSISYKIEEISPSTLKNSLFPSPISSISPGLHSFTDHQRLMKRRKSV
TMEM16A act: mouse TMEM16A channel activation, primary screen | B-score at 10 µM | 340,000 tested, 0.3% active | HEK293 TMEM16A/YFP-H148Q/I152L, iodide quench fluorescence; hits give low values | Q8BHY3;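 active = fluorescence-ratio B-score plate-corrected deviation score at least 3 library SD below zero, with starting fluorescence score within 5 deviations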;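 note: channel opened by trigger with iodide after compound preincubation; score built on the fluorescence ratio of max minus min over baseline; more negative score means more quench and so TMEM16A activation or potentiation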
KCNK3 inh: human KCNK3 channel inhibition, primary screen; 340,000 tested, 0.84% active; CHO-KCNK3 thallium flux, FluxOR fluorescence; hits give low values; B-score at 10 µM; AID 602410; O14649;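 active = B-score under library mean minus 4 SD, starting fluorescence ratio at most library mean plus 5 SD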;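 note: more negative B-score means stronger inhibition of thallium flux through KCNK3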
ANO1 block: mouse TMEM16A channel inhibition, primary screen | Q8BHY3 | HEK293 TMEM16A/YFP iodide influx fluorescence, ionomycin | normalized B-score (activity score, 25-100; higher = stronger inhibition) at 10 µM | 310,000 tested, 1.2% active | AID 588511;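 active = ratio plate-corrected score three or more library SD toward inhibition, starting fluorescence score within five deviations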;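 note: score derived from kinetic fluorescence span divided by baseline fluorescence per well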
Of the large screens only hits and unclear results are named; the others gave an inactive call.

COCCCNCCOc1ccc(C(C)(C)c2ccccc2)cc1	Kir21 block -13.1
O=C(CSC(=S)N1CCCC1)NCC(=O)Nc1ccc(F)c(F)c1	none
CCNC(=S)N1CCN(c2nc(CC)nc3sc4c(c23)CCCC4)CC1	KCNK3 inh -11.6
O=C(NCc1ccccc1)c1ccc(C(=O)NCc2ccccc2)cc1	none (no result: Kir21 block, KCNK9 inh, ANO1 block)
Cc1cc(OCC(=O)N2CCC(C(N)=O)CC2)c2c(C)cc(=O)oc2c1	none
COc1cc(OC)cc(-c2nnc(NC(=O)c3ccc4c(c3)OCCO4)o2)c1	none
COc1cc(S(=O)(=O)NCC2CCCO2)ccc1Br (configuration not stated)	none
C/C(=N\NC(=S)NCCc1ccccc1)c1ccc(C#N)cc1	none
Cc1ccc(Oc2c(C(N)=O)cc([N+](=O)[O-])cc2[N+](=O)[O-])cc1	Kir21 block -5.5
Cc1cc(OCC(=O)NCC(c2cccs2)N2CCOCC2)ccc1C(C)C (configuration not stated)	none
COc1cc2ccccc2cc1C(=O)N(CCN(C)C)c1nc2c(F)cc(F)cc2s1	ANO1 block 25
CC(NS(=O)(=O)OCC(Cl)(Cl)Cl)c1ccc(Br)cc1 (configuration not stated)	Kir21 block -7.1
O=c1c2ccccc2ncn1CCCOc1ccccc1[N+](=O)[O-]	ANO1 block 25
O=S(=O)([N-]c1nc2ccccc2nc1-[n+]1ccccc1)c1ccccc1	none
Cc1nc2sccn2c1-c1nc(-c2cc3ccccc3o2)cs1	KCNK9 inh -7.14
Cc1csc(SCC(=O)Nc2cc(C(C)(C)C)nn2-c2ccccc2)n1	KCNK9 inh -7.22
COC(=O)c1c(C)[nH]c(C)c1-c1cccc([N+](=O)[O-])c1	TMEM16A act -7.7
O=C(O)c1cccc2c1C(=O)c1ccccc1C2=O	none
CC/C(=N\NC(=O)c1ccc2c(c1)OCO2)C12CC3CC(CC(C3)C1)C2	TMEM16A act -6.11
O=[N+]([O-])c1cnc(Sc2ccncn2)s1	ANO1 block 25
CC(=O)N(Cc1c(C)nn(-c2ccccc2)c1Cl)c1ccc(Cl)cc1	Kir21 block -5.1
CC1=C(C(=O)Nc2cccc(C(=O)NC(C)C)c2)SCCO1	none
CCOC(=O)CSc1ccc(S(=O)(=O)N(CC)CC)cc1[N+](=O)[O-]	KCNK9 inh -6.8
OC1(c2cccc(C(F)(F)F)c2)CCN(c2ncnc3c2[nH]c2ccccc23)CC1	ANO1 block 100
CCc1nc(C)cn1S(=O)(=O)c1cc(F)ccc1OC	none
NC1=NC2(CCC(c3ccccc3)CC2)n2c(nc3ccccc32)N1 (configuration not stated)	KCNK9 inh -7.88
Cc1ccc2cc(C#N)c(N3CCCN(S(=O)(=O)c4ccc(F)cc4)CC3)nc2c1	TMEM16A act -9.6
CCCCCCCCCCS(=O)(=O)N/N=C/c1ccc([N+](=O)[O-])cc1	ANO1 block 100
CN(C)S(=O)(=O)Oc1cccc(C(=O)Nc2ccc(Cl)cc2)c1	ANO1 block 100
COc1ccc(Oc2ccc(-c3ccn[nH]3)cc2)cc1	none
CCn1nccc1C(=O)Nc1cc(Cl)cc(Cl)c1	KCNK9 inh -6.7
CCOc1ccccc1C(=O)NC1CCN(Cc2ccccc2)CC1	none
Clc1ccccc1COc1ccccc1-c1nnco1	none
O=c1cc2c(c(-c3ccccc3)n1Cc1ccccc1)[C@H](CCO)NC2	none (no result: Kir21 block, KCNK9 inh, TMEM16A act, ANO1 block)
Cn1c(N)c(C(=O)COC(=O)Cc2cccc(C(F)(F)F)c2)c(=O)n(C)c1=O	none (no result: Kir21 block, KCNK9 inh, ANO1 block)
Cc1cc(NC(=O)CSc2nnc(-c3ccncc3)n2C)n(-c2ccccc2)n1	TMEM16A act -4.91
CCC(CC)CN1C(N(C)C)=NC[C@@H]1CC(C)C	none (no result: Kir21 block, KCNK9 inh)
CCOc1ccc(-c2noc(COC)n2)cc1OC	none
NC(=O)C1CCN(C(=O)CCSc2ccc(Cl)cc2)CC1	none
CSc1ccccc1NC(=S)N/N=C/c1cccn1Cc1cccc(C)c1	KCNK9 inh -6.6
CCn1c(/C=C/Nc2ccccc2)[n+](CC)c2cc(Cl)c(Cl)cc21	Kir21 block -7
CCOC(=O)CC(NS(=O)(=O)c1ccc(NC(C)=O)cc1)c1ccc(OCC)cc1 (configuration not stated)	ANO1 block 25
CCn1c(SCc2nc3scc(-c4ccccc4)c3c(=O)[nH]2)nnc1-c1cccs1	ANO1 block 100
CCN(C(=O)COC(=O)CN1C(=O)c2ccccc2C1=O)c1ccccc1	none (no result: Kir21 block, KCNK9 inh, ANO1 block)
Cc1noc(C)c1COc1ccc(C(=O)N2CCCC(C(F)(F)F)C2)cc1 (configuration not stated)	none
COc1ccc(OC)c(C2=Nn3c(nnc3-c3cccc(OC(C)C)c3)SC2)c1	TMEM16A act -5
O=C1C(=O)N(CCN2CCOCC2)C(c2ccccc2F)/C1=C(\O)c1ccc(S(=O)(=O)N2CCOCC2)cc1 (configuration not stated)	none
COC(=O)c1c(NC(=O)C(=O)NCCCN2CCOCC2)sc2c1CCCC2	Kir21 block -5
CCC(C(=O)OC(C)C(=O)Nc1ccc(Cl)cn1)c1ccccc1 (configuration not stated)	Kir21 block -5.8
C[C@@H]1CC[C@]2(C(=O)O)CC[C@]3(C)C(=CCC4[C@]56CC[C@@](O)(OC5)C(C)(C)C6CC[C@]43C)C2[C@H]1C (some centres not stated)	ANO1 block 100 (no result: Kir21 block, KCNK9 inh)
O=c1c2ccccc2nnn1Cc1ccc(Br)cc1	none
COC(CNC(=O)C1CC(=O)N(CCc2ccccc2)C1)OC (configuration not stated)	none
COc1ccc(NC(=O)/C(Cl)=C(/Cl)S(=O)Cc2ccccc2Cl)cn1 (configuration not stated)	TMEM16A act -4.6 (no result: Kir21 block, KCNK9 inh, ANO1 block)
OC(COCc1ccccc1)COCc1ccccc1	none (no result: Kir21 block, KCNK9 inh, ANO1 block)
Cc1[nH]nc(-c2cccnc2)c1N=NN(C)C	none (no result: Kir21 block, KCNK9 inh, ANO1 block)
O=c1c(Cc2ccc(Cl)cc2Cl)c(O)ccn1CCCN1CCOCC1	none
CC(=O)c1ccc(-c2cccc(-c3nc4ccccn4c3NC3CCCCC3)c2)cc1	KCNK9 inh -7.66
CCN(CC)N=Nc1ccc(S(N)(=O)=O)cc1	TMEM16A act -6.15
